In PubChem BioAssay (NCATS):
Records with an inconclusive call do not appear. Active and inactive are the calls of the source. Calls follow the shape of the dose curve; as a rule, active = well fitted cell-killing curve with a large enough effect; inconclusive = small, poorly fitted or top-dose-only effect, or effect the other way; inactive = no such curve, though single readings can be large or run the other way.
Potency is read from the fitted curve at half-maximal effect.

Assay: Quantitative High-Throughput drug screen in 47 multiple myeloma cell lines against the NCATS MIPE library collection: INA6_PLB cell viability assay (AID 1918965; also: nearly all actives have a fitted effect of over 55% in size)
Conditions: INA6 myeloma viability, CellTiter-Glo ATP luminescence, 48 h; series mostly up to 45.8 µM
Procedure, shortened: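 CellTiter-Glo luminescence (ATP) after 48 h compound exposure, 37C/5% CO2; 500 cells/well; MIPE 4.0 approved/investigational drugs pinned in; DMSO = 100%, media only = 0% viability.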
For NS(=O)(=O)c1cc(Cl)c(Cl)c(S(N)(=O)=O)c1, the Potency was “inactive”. For CC[C@H](C)C(=O)O[C@H]1C[C@H](O)C=C2C=C[C@H](C)[C@H](CC[C@@H](O)C[C@@H](O)CC(=O)O)[C@H]21, the Potency was “inactive”. With CC[C@H](NC(=O)[C@H](C)NC)C(=O)N1C[C@@H](O)C[C@H]1Cc1c(-c2[nH]c3cc(F)ccc3c2C[C@H]2C[C@H](O)CN2C(=O)[C@H](CC)NC(=O)[C@H](C)NC)[nH]c2cc(F)ccc12 the Potency was 11.8 µM (active). In the case of NC1(C(=O)N[C@@H](CCO)c2ccc(Cl)cc2)CCN(c2ncnc3[nH]ccc23)CC1, the Potency is reported as 7.43 µM (active). For N#CC(c1ccc(Cl)cc1)c1c(Cl)cc(-n2ncc(=O)[nH]c2=O)cc1Cl (stereo unspecified), the Potency was 23.5 µM (active). For CCc1cc(-c2n[nH]c(C)c2-c2ccc3c(c2)OCCO3)c(O)cc1O, the Potency was 4.69 µM (active). In the case of Cc1cn([C@@H]2C[C@@H](O)[C@H](CO)O2)c(=O)[nH]c1=O, the Potency is reported as 0.0166 µM (active). With Cc1ccc(NC(=O)Nc2cc(C(F)(F)F)ccc2F)cc1Nc1ccc2c(c1)NC(=O)C2=Cc1ccc[nH]1 the Potency was 4.18 µM (active). In the case of CC(C)(C)c1nc(-c2cccc(NS(=O)(=O)c3c(F)cccc3F)c2F)c(-c2ccnc(N)n2)s1, the Potency is reported as 0.264 µM (active). In the case of O=S(=O)(NCCNCC=Cc1ccc(Br)cc1)c1cccc2cnccc12, the Potency is reported as 7.43 µM (active). In the case of CN[C@@H](C)[C@H]1[C@H](O)C[C@@]2(C)[C@@H]3CC[C@H]4C(C)(C)[C@@H](NC)CC[C@@]45C[C@@]35CC[C@]12C, the Potency is reported as “inactive”. In the case of COC(=O)Nc1ccc(-c2nc(N3CCOCC3)c3cnn(C4CCN(C(=O)OC)CC4)c3n2)cc1, the Potency is reported as 0.0935 µM (active). With CC[C@H](C=C[C@@H](C)[C@H]1CC[C@H]2[C@@H]3CC=C4C[C@@H](O)CC[C@]4(C)[C@@H]3CC[C@]12C)C(C)C the Potency was 1.62 µM (active). In the case of COc1c(C)cnc(Cn2cnc3c(Cl)nc(N)nc32)c1C, the Potency is reported as 0.148 µM (active). With C[C@@H]1C[C@H]2[C@@H]3CCC4=CC(=O)C=C[C@]4(C)[C@@]3(F)[C@@H](O)C[C@]2(C)[C@@]1(O)C(=O)CO the Potency was “inactive”. With CC(C)n1c(C=C[C@H](O)C[C@H](O)CC(=O)O)c(-c2ccc(F)cc2)c2ccccc21 the Potency was 10.5 µM (active). With O=C1CCCC(=O)C1C(=O)c1ccc(C(F)(F)F)cc1[N+](=O)[O-] the Potency was “inactive”. With Cc1ccc(NC(=O)c2cccc(N(C)C)c2)cc1NC(=O)c1ccc(O)cc1 the Potency was 16.6 µM (active). With C=C1[C@H](n2cnc3c(=O)[nH]c(N)nc32)C[C@H](O)[C@H]1CO the Potency was 11.8 µM (active). With Cc1nc(NC(=O)N2CCC[C@@H]2C(N)=O)sc1-c1csc(C(C)(C)C)n1 the Potency was 16.6 µM (active). For CNC(=O)c1ccc2c(C(=Nc3cccc(CN(C)C)c3)c3ccccc3)c(O)[nH]c2c1, the Potency was 20.9 µM (active). In the case of CNC(=O)c1cc(COc2nnc(Nc3ccc(Cl)cc3)c3ccoc23)ccn1, the Potency is reported as 13.2 µM (active). In the case of O=C(Nc1ccccc1)Nc1ccc(-c2ccc(C(=O)[C@H]3CCC[C@H]3C(=O)O)cc2)cc1, the Potency is reported as “inactive”. In the case of CCn1c(-c2nonc2N)nc2cncc(CNC3CCNCC3)c21, the Potency is reported as 5.9 µM (active). With Cc1[nH]c(C=C2C(=O)Nc3ccc(S(=O)(=O)N(C)c4cccc(Cl)c4)cc32)c(C)c1C(=O)N1CCN(C)CC1 the Potency was 11.8 µM (active).

Assay: Quantitative High-Throughput drug screen in 47 multiple myeloma cell lines against the NCATS MIPE library collection: JJN3_DSMZ cell viability assay (AID 1918966; also: nearly all actives have a fitted effect of over 50% in size)
Conditions: JJN3 myeloma cells viability, CellTiter-Glo ATP, 48 h; series mostly up to 45.8 µM
Procedure, shortened: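 Relative luminescence from CellTiter-Glo served as the viability signal, referenced to DMSO-treated (100%) and cell-free medium (0%) controls. Treatment lasted 48 hours at 37C with 500 cells per well.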
For CN(C)CC[C@H](CSc1ccccc1)Nc1ccc(S(=O)(=O)NC(=O)c2ccc(N3CCN(Cc4ccccc4-c4ccc(Cl)cc4)CC3)cc2)cc1[N+](=O)[O-], the Potency was 8.33 µM (active). With O=c1[nH]c(=O)n([C@H]2C[C@@H](O)[C@@H](CO)O2)cc1C(F)(F)F the Potency was “inactive”. With CCOC(=O)N1CCN([N+]([O-])=NOc2cc(ON=[N+]([O-])N3CCN(C(=O)OCC)CC3)c([N+](=O)[O-])cc2[N+](=O)[O-])CC1 the Potency was 2.96 µM (active). With O=C(CC12CC3CC(CC(C3)C1)C2)Nc1cccc2nc(NCCNCCO)ccc12 the Potency was 9.35 µM (active). With COc1ccc(-c2oc3c(CC=C(C)C)c(O)cc(O)c3c(=O)c2O)cc1 the Potency was 18.7 µM (active). With N#CC(c1ccnc(NCCc2cccnc2)n1)c1nc2ccccc2s1 (stereo unspecified) the Potency was 10.5 µM (active). For CN[C@@H]1CN(c2ccc3c(=O)c(C(=O)O)cn(-c4nccs4)c3n2)C[C@@H]1OC, the Potency was 8.12 µM (active). For CCC(C)SSc1ncc[nH]1 (stereo unspecified), the Potency was 4.69 µM (active). In the case of CCOC(=O)c1c(CSc2ccccc2)n(C)c2cc(Br)c(O)c(CN(C)C)c12, the Potency is reported as 11.8 µM (active). In the case of C[C@@H]1O[C@@H](O[C@H]2CC[C@@]3(C)[C@H](CC[C@@H]4[C@H]3C[C@@H](O)[C@]3(C)[C@@H](C5=CC(=O)OC5)CC[C@]43O)C2)C[C@H](O)[C@@H]1O[C@H]1C[C@H](O)[C@H](O[C@H]2C[C@H](O)[C@@H](O)[C@@H](C)O2)[C@H](C)O1 (stereo in doubt), the Potency is reported as 0.34 µM (active). For CNC1CCC(N(Cc2cccc(-c3ccncc3)c2)C(=O)c2sc3ccccc3c2Cl)CC1 (stereo unspecified), the Potency was 18.7 µM (active). In the case of NS(=O)(=O)c1cc(Cl)c(Cl)c(S(N)(=O)=O)c1, the Potency is reported as “inactive”. In the case of CC[C@H](C)C(=O)O[C@H]1C[C@H](O)C=C2C=C[C@H](C)[C@H](CC[C@@H](O)C[C@@H](O)CC(=O)O)[C@H]21, the Potency is reported as “inactive”. For CC[C@H](NC(=O)[C@H](C)NC)C(=O)N1C[C@@H](O)C[C@H]1Cc1c(-c2[nH]c3cc(F)ccc3c2C[C@H]2C[C@H](O)CN2C(=O)[C@H](CC)NC(=O)[C@H](C)NC)[nH]c2cc(F)ccc12, the Potency was “inactive”. For NC1(C(=O)N[C@@H](CCO)c2ccc(Cl)cc2)CCN(c2ncnc3[nH]ccc23)CC1, the Potency was 2.96 µM (active). In the case of N#CC(c1ccc(Cl)cc1)c1c(Cl)cc(-n2ncc(=O)[nH]c2=O)cc1Cl (stereo unspecified), the Potency is reported as 16.6 µM (active). For CCc1cc(-c2n[nH]c(C)c2-c2ccc3c(c2)OCCO3)c(O)cc1O, the Potency was 4.18 µM (active). With Cc1cn([C@@H]2C[C@@H](O)[C@H](CO)O2)c(=O)[nH]c1=O the Potency was “inactive”. For Cc1ccc(NC(=O)Nc2cc(C(F)(F)F)ccc2F)cc1Nc1ccc2c(c1)NC(=O)C2=Cc1ccc[nH]1, the Potency was 23.5 µM (active). For CC(C)(C)c1nc(-c2cccc(NS(=O)(=O)c3c(F)cccc3F)c2F)c(-c2ccnc(N)n2)s1, the Potency was 3.32 µM (active). With O=S(=O)(NCCNCC=Cc1ccc(Br)cc1)c1cccc2cnccc12 the Potency was 16.6 µM (active). For CN[C@@H](C)[C@H]1[C@H](O)C[C@@]2(C)[C@@H]3CC[C@H]4C(C)(C)[C@@H](NC)CC[C@@]45C[C@@]35CC[C@]12C, the Potency was “inactive”. For COC(=O)Nc1ccc(-c2nc(N3CCOCC3)c3cnn(C4CCN(C(=O)OC)CC4)c3n2)cc1, the Potency was 0.935 µM (active). In the case of CC[C@H](C=C[C@@H](C)[C@H]1CC[C@H]2[C@@H]3CC=C4C[C@@H](O)CC[C@]4(C)[C@@H]3CC[C@]12C)C(C)C, the Potency is reported as “inactive”. With COc1c(C)cnc(Cn2cnc3c(Cl)nc(N)nc32)c1C the Potency was 0.166 µM (active). For C[C@@H]1C[C@H]2[C@@H]3CCC4=CC(=O)C=C[C@]4(C)[C@@]3(F)[C@@H](O)C[C@]2(C)[C@@]1(O)C(=O)CO, the Potency was “inactive”. For CC(C)n1c(C=C[C@H](O)C[C@H](O)CC(=O)O)c(-c2ccc(F)cc2)c2ccccc21, the Potency was “inactive”. With O=C1CCCC(=O)C1C(=O)c1ccc(C(F)(F)F)cc1[N+](=O)[O-] the Potency was “inactive”. For Cc1ccc(NC(=O)c2cccc(N(C)C)c2)cc1NC(=O)c1ccc(O)cc1, the Potency was 23.5 µM (active). With C=C1[C@H](n2cnc3c(=O)[nH]c(N)nc32)C[C@H](O)[C@H]1CO the Potency was “inactive”. For Cc1nc(NC(=O)N2CCC[C@@H]2C(N)=O)sc1-c1csc(C(C)(C)C)n1, the Potency was 6.62 µM (active). With CNC(=O)c1ccc2c(C(=Nc3cccc(CN(C)C)c3)c3ccccc3)c(O)[nH]c2c1 the Potency was 2.64 µM (active). With CNC(=O)c1cc(COc2nnc(Nc3ccc(Cl)cc3)c3ccoc23)ccn1 the Potency was 29.6 µM (active). In the case of O=C(Nc1ccccc1)Nc1ccc(-c2ccc(C(=O)[C@H]3CCC[C@H]3C(=O)O)cc2)cc1, the Potency is reported as 3.72 µM (active). With CCn1c(-c2nonc2N)nc2cncc(CNC3CCNCC3)c21 the Potency was 5.26 µM (active). For Cc1[nH]c(C=C2C(=O)Nc3ccc(S(=O)(=O)N(C)c4cccc(Cl)c4)cc32)c(C)c1C(=O)N1CCN(C)CC1, the Potency was 20.9 µM (active).
